Compound activity deposited in PubChem BioAssay by The Scripps Research Institute Molecular Screening Center.
GSTO1 inh = counter-screen for RBBP9 inhibitors: inhibitors of human GSTO1; AID 1974; recombinant GSTO1, activity-based probe fluorescence polarization; actives 1.1% (n = 300,000); inhibition, % at 5.96 µM; P78417;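 active means inhibition above the campaign mean inhibition plus 3 SD, cut at about 35% in these data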;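 further: 0% = GSTO1-1 with DMSO and 100% = wells lacking GSTO1-1 enzyme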
Fam108B inh = blocks mouse Fam108B hydrolase in RBBP9 counter-screen; recombinant Fam108B, FP-Rh probe fluorescence polarization; actives 0.33% (n = 300,000); AID 1947; inhibition, % at 9.51 µM;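 active means inhibition above the screen mean inhibition plus 3 SD, computed separately per campaign, cut at about 18% in these data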;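 further: inhibitors lower polarization as less probe binds the enzyme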
PME-1 primary = PME-1 (human) inhibition | inhibition, % at 5.9 µM | recombinant PME-1, FP-Rh probe fluorescence polarization | actives 0.53% (n = 320,000) | Q9Y570 | AID 2130;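 active means inhibition above the campaign mean of all compounds plus 3 SD, cut at about 26% in these data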;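 further: competitive labeling of PME-1 active site by serine hydrolase directed probe; 0% = PME-1 with DMSO and 100% = wells lacking PME-1 enzyme; inhibitors block probe labeling so polarization falls and inhibition rises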
LYPLA1 inh = counter-screen for PME1 inhibitors: inhibitors of human LYPLA1 | O75608 | recombinant LYPLA1, FP-Rh probe fluorescence polarization | inhibition, % at 5.9 µM | actives 0.16% (n = 320,000);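 active means inhibition above the mean of all tested compounds plus 3 SD, set per campaign, cut at about 14% in these data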;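 further: inhibitors block serine hydrolase probe labeling of LYPLA1 so polarization falls; 0% = enzyme with DMSO and 100% = wells lacking LYPLA1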
PAD4 FP inh = PAD4 (human) enzyme inhibition. Q9UM07. inhibition, % at 6.36 µM. actives 0.41% (n = 330,000). recombinant PAD4, RCA probe fluorescence polarization;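 active means percent inhibition above a cutoff equal to the mean of all tested compounds plus 3 SD, cut at about 15% in these data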;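 further: 0% = PAD4 with RCA probe and DMSO and 100% = probe without PAD4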
Target sequence (Q9UM07 whole entry, looked up): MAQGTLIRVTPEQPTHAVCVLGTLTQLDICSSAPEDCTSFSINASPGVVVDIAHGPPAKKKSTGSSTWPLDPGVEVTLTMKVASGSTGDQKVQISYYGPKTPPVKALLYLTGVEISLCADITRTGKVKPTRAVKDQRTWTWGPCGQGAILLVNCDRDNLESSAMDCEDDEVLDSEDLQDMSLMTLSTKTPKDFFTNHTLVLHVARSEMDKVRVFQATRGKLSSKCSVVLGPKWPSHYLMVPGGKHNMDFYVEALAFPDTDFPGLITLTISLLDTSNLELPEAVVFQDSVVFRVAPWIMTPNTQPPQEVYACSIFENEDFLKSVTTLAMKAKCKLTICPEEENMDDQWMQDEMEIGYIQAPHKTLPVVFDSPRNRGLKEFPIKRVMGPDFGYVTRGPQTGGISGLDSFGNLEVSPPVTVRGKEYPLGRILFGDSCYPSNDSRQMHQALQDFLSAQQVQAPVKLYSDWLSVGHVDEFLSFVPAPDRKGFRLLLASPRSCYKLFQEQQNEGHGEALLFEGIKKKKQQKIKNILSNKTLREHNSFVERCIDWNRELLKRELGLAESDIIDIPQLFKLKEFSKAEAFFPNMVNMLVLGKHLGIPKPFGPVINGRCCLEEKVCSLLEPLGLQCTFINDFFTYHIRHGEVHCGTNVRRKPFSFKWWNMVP
LYPLA2 inh = LYPLA2 (human) inhibition in PME1 counter-screen. recombinant LYPLA2, FP-Rh probe fluorescence polarization. O95372. actives 0.38% (n = 320,000). inhibition, % at 5.9 µM;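 active means inhibition above the screen-wide mean plus 3 SD, limit set per campaign, cut at about 26% in these data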;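 further: 0% = LYPLA2 with DMSO and 100% = wells lacking LYPLA2 enzyme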
Fam108b confirm = Fam108b (mouse) hydrolase inhibition, confirmation assay | AID 1978 | actives 44% (n = 930) | inhibition, % at 9.51 µM | recombinant Fam108b, FP-Rh probe fluorescence polarization | shares compounds with Fam108B inh;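 active means inhibition above a limit from the primary screen, the mean over all compounds plus 3 SD, cut at about 19% in these data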;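 further: 0% = median of active Fam108b wells and 100% = catalytically dead S170A mutant; inhibitors free the probe so polarization falls as inhibition rises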
Fam108b inh = mouse ABHD17B inhibition; recombinant Fam108b, gel-based ABPP, fluorophosphonate probe; shares compounds with Fam108B inh; inhibition, % at 20 µM; AID 588649; actives 44% (n = 260); in the data active means inhibition above about 40%
GSTO1 inh conf = GSTO1 (human) inhibition, confirmation | shares compounds with GSTO1 inh | recombinant GSTO1, probe fluorescence polarization | inhibition, % at 5.96 µM | actives 54% (n = 2,400) | AID 2176;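 active means inhibition above the primary screen's cutoff, its mean inhibition plus 3 SD, cut at about 35% in these data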;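 further: loss of polarization as inhibitors block binding of rhodamine sulfonate ester activity probe; 0% = GSTO1 with DMSO and 100% = wells lacking GSTO1 enzyme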
LYPLA1 conf = LYPLA1 (human) inhibition, confirmation counter-screen; recombinant LYPLA1, FP-Rh probe fluorescence polarization; actives 69% (n = 480); shares compounds with LYPLA1 inh; inhibition, % at 5.9 µM;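 active means mean inhibition across replicates above the hit cutoff set in the primary screen, cut at about 15% in these data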;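 further: loss of FP-Rh probe labeling of LYPLA1 seen as lower polarization; 0% = LYPLA1 with DMSO and 100% = wells lacking LYPLA1 enzyme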
LYPLA2 conf = counter-screen for PME1 inhibitors: confirmation of human LYPLA2 inhibitors | shares compounds with LYPLA2 inh | recombinant LYPLA2, FP-Rh probe fluorescence polarization | inhibition, % at 5.9 µM | actives 72% (n = 1,100);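 active means mean inhibition across replicates above the hit cutoff set in the primary screen, cut at about 26% in these data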;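 further: blocked labeling of the enzyme by serine hydrolase FP-Rh probe lowers polarization; 0% = enzyme with DMSO and 100% = wells lacking LYPLA2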
PAD4 confirm = confirmation of human PAD4 inhibitors; inhibition, % at 6.36 µM; shares compounds with PAD4 FP inh; actives 28% (n = 1,200); recombinant PAD4, RCA probe fluorescence polarization;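 active means mean inhibition across replicates above the hit cutoff set by the earlier primary screen, cut at about 15% in these data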;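 further: inhibitors block active-site labeling by the probe so polarization falls; 0% = PAD4 with probe and DMSO and 100% = probe without PAD4 enzyme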
* marks the source's active call; other numbers are inactive results; . = no result given. The list is not random: actives were taken first. Their share in the collection is about 1.7%.

SMILES | GSTO1 inh | Fam108B inh | PME-1 primary | LYPLA1 inh | PAD4 FP inh | LYPLA2 inh | Fam108b confirm | GSTO1 inh conf | PAD4 confirm | others
CCCCn1c(CNC(=O)CCC)nc2ccccc21 | 0.0 | 1.3 | -2.1 | -1.5 | 0.9 | -2.1 | . | . | .
CN(CCC#N)C(=O)COC(=O)C1c2ccccc2Oc2ccccc21 | 3.0 | 0.6 | -5.7 | 1.9 | -1.5 | -6.2 | . | . | .
O=C(CNC(=O)c1ccccc1Cl)NCCc1cccs1 | . | . | . | . | -2.8 | . | . | . | .
O=C(NCCCN1CCN(c2ccccc2F)CC1)C1CCC(=O)N1C1CCCC1 (centres undefined) | 0.6 | 3.0 | 2.3 | -6.0 | 2.4 | -3.2 | . | . | .
COc1cc(Br)c(C(=O)c2nccc3cc(OC)c(OC)cc23)cc1OC | 93.8* | 62.6* | 22.2 | 43.9* | 73.1* | 56.8* | 62.4* | 90.3* | 58.8* | Fam108b inh=0.0;LYPLA1 conf=15.6*;LYPLA2 conf=84.6*
Cc1cc(N)ccc1-n1c(C)ccc1C | 81.9* | 42.5* | 90.2* | 55.6* | 89.7* | 84.7* | 3.7 | . | -1.3 | LYPLA1 conf=3.7;LYPLA2 conf=4.3
CCOC(=O)c1ccc(CNCc2ccccc2)cc1 | -3.3 | 1.2 | 1.7 | 3.6 | 1.7 | 4.8 | . | . | .
CCCCc1ccc(NC(=S)NCc2ccccc2OC)cc1 | -7.7 | -10.6 | -11.1 | -8.8 | -1.9 | -14.0 | . | . | .
O=C(O)CCNc1cc(N2CCN(C(=O)c3ccco3)CC2)c2noc3c2c1C(=O)c1ccccc1-3 | 63.3* | 38.3* | -8.8 | 3.1 | 20.7* | 0.4 | 11.0 | 74.8* | -46.2
CC(=O)Nc1ccc(NC2=C/C(=N/S(=O)(=O)c3cccs3)c3ccccc3C2=O)cc1 | 87.4* | 40.9* | 21.6 | -1.6 | 64.5* | 7.8 | 39.9* | 86.2* | 44.7*
O=C(CSc1ncn[nH]1)Nc1ncc(C(F)(F)F)cc1Cl | -6.7 | -4.7 | 3.5 | -1.1 | -9.3 | -1.9 | . | . | .
O=C1C(SCCO)=C(SCCO)C(=O)c2ccccc21 | 86.6* | 51.3* | 31.1* | 3.2 | 68.1* | 30.9* | 65.5* | 84.1* | 38.8* | Fam108b inh=90.0*;LYPLA2 conf=54.9*
C/C(=C\C(=O)c1cccnc1)Nc1ccc(O)cc1 | 38.4* | 47.6* | -16.2 | 1.8 | 97.5* | 9.4 | -2.9 | 3.5 | 6.1
C=CC1=C2C=C(C3CC3)N(CC3CC3)C=C2C(=O)C(C)(OC(=O)c2ccco2)C1=O (centres undefined) | 20.4 | -4.5 | 1.6 | 4.2 | 0.5 | 7.0 | . | . | .
Cn1c(=O)c(Nc2ccc(Cl)cc2)c2c3c(cccc31)C(=O)c1ccccc1-2 | 19.1 | 31.5* | 31.5* | 20.4* | 33.0* | 33.3* | 34.4* | . | 49.9* | Fam108b inh=0.0;LYPLA1 conf=33.5*;LYPLA2 conf=24.9
Oc1c(Br)cc(Br)cc1CNc1cccc2cccnc12 | 67.2* | 36.2* | 24.7 | -0.6 | 17.5* | 14.1 | 14.2 | 92.3* | -2.1
CCn1c(CSc2nccn2C)nc2cc(C(=O)O)ccc21 | 20.9 | 20.3* | 25.4 | 25.6* | 34.5* | 25.5 | 59.4* | . | 43.4* | Fam108b inh=0.0;LYPLA1 conf=24.2*
CC1=NN(c2ccc(Cl)cc2)C(=O)C1C(c1cccc(O)c1)c1c(C)[nH]n(-c2ccc(Cl)cc2)c1=O (centres undefined) | 66.5* | 31.0* | 16.7 | -3.6 | 73.5* | 17.5 | 17.0 | 56.5* | -3.5
CN1CCN(Cc2cccc(Oc3ccccc3)c2)CC1 | -1.3 | 3.1 | -0.4 | -1.8 | -5.3 | -1.0 | . | . | .
C=CCn1c(SCC(=O)OCC)nc(C(F)(F)F)cc1=O | -3.7 | 3.5 | 1.1 | 2.8 | -3.4 | 0.8 | . | . | .
N#Cc1c(NC(=O)c2ccc(Br)o2)n(-c2ccccc2)c2nc3ccccc3nc12 | 73.7* | 32.8* | 17.3 | 0.0 | 36.3* | 0.7 | 33.7* | 85.0* | 19.9* | Fam108b inh=0.0
COCCCNc1c2c3c(cccc3[nH]c1=O)C(=O)c1ccccc1-2 | 79.5* | 106.2* | 124.4* | 105.4* | 135.0* | 126.1* | 131.5* | 91.6* | 151.3* | Fam108b inh=0.0;LYPLA1 conf=100.8*;LYPLA2 conf=96.9*
C=CCn1c(NS(=O)(=O)c2ccccc2)c(S(=O)(=O)c2ccc(C)cc2)c2nc3ccccc3nc21 | 101.3* | 74.4* | 33.2* | 80.4* | 75.6* | 82.1* | 5.3 | 87.6* | 14.2 | LYPLA1 conf=65.7*;LYPLA2 conf=89.6*
O=C(NCc1nnc(SCC(=O)N2CCCc3ccccc32)o1)c1c(F)cccc1Cl | 9.7 | 0.3 | 1.2 | -1.9 | 1.6 | 3.6 | . | . | .
C#CC(CO)N(CCN(Cc1ccccc1)C(C#C)CO)Cc1ccccc1 (centres undefined) | -1.8 | 4.8 | 3.6 | -1.5 | 2.0 | 1.9 | . | . | .
SMILES | GSTO1 inh | Fam108B inh | PME-1 primary | LYPLA1 inh | PAD4 FP inh | LYPLA2 inh | Fam108b confirm | GSTO1 inh conf | PAD4 confirm | others
O=C1c2cccc3c(O)ccc(c23)C(=O)N1c1ccc(Cl)cc1 | 17.7 | 20.3* | 36.6* | 20.4* | 33.7* | 33.1* | 11.8 | . | 31.1* | LYPLA1 conf=15.5*;LYPLA2 conf=17.1
O=C(CSc1ccccn1)Nc1ccc(NC(=O)CSc2ccccn2)cc1 | 1.3 | 1.9 | -6.9 | -4.3 | -1.1 | 0.3 | . | . | .
CN1CCN(C(=O)c2ccc(CSc3nc4ccncc4n3Cc3ccc(F)cc3)cc2)CC1 | 7.2 | -2.9 | -0.4 | 2.0 | -1.6 | 3.6 | . | . | .
CCN(CC)S(=O)(=O)c1ccc(N2CCOCC2)c(NC(=O)COc2ccccc2)c1 | 4.0 | -1.5 | 8.4 | 0.5 | 2.1 | 4.2 | . | . | .
COC(=O)C(NC(C)=O)(Nc1ccccc1)C(=O)OC | -4.6 | 1.2 | 1.3 | -2.2 | -1.0 | 4.5 | . | . | .
Cc1cc(C)c(S(=O)(=O)/N=C2/C=C(Sc3ncn[nH]3)C(=O)c3ccccc32)cc1C | 84.4* | 51.8* | 30.9* | 1.8 | 29.9* | 35.9* | 28.1* | 86.7* | 5.3 | LYPLA2 conf=33.3*
O=C1OC(Nc2cc(Br)cc3cccnc23)c2ccccc21 (centres undefined) | 85.8* | 46.6* | 28.5* | 10.7 | 61.3* | 16.8 | 6.8 | . | -6.2
O=C1C(Cl)=C(Nc2ccc3cn[nH]c3c2)C(=O)c2ccccc21 | 82.8* | 20.1* | 29.0* | -0.4 | 48.0* | 14.9 | 31.3* | 90.0* | 15.3* | Fam108b inh=70.0*
